Laboratory results reported in PubChem BioAssay AID2638 (Johns Hopkins Ion Channel Center, 2010).
Active and inactive are the calls of the source.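 Rule for the calls: active = compound restoring hERG potassium channel current, after block by a reference inhibitor, at any concentration tried; inactive = no current restored at any concentration tried.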

These compounds were tested against Voltage-gated inwardly rectifying potassium channel KCNH2 (Homo sapiens) (UniProt Q12809) (assay: concentration dependence of hERG rescue from dofetilide, dose response, manual patch clamp, HEK293 cells (AID 2638)). Details: tail current; current remaining: measured here: rescue from 100 nM dofetilide block, at 50 µM, stronger effect = higher value unless noted; series mostly up to 100 µM.
Voltage-gated inwardly rectifying potassium channel KCNH2 (Homo sapiens), sequence (Q12809 whole entry, looked up): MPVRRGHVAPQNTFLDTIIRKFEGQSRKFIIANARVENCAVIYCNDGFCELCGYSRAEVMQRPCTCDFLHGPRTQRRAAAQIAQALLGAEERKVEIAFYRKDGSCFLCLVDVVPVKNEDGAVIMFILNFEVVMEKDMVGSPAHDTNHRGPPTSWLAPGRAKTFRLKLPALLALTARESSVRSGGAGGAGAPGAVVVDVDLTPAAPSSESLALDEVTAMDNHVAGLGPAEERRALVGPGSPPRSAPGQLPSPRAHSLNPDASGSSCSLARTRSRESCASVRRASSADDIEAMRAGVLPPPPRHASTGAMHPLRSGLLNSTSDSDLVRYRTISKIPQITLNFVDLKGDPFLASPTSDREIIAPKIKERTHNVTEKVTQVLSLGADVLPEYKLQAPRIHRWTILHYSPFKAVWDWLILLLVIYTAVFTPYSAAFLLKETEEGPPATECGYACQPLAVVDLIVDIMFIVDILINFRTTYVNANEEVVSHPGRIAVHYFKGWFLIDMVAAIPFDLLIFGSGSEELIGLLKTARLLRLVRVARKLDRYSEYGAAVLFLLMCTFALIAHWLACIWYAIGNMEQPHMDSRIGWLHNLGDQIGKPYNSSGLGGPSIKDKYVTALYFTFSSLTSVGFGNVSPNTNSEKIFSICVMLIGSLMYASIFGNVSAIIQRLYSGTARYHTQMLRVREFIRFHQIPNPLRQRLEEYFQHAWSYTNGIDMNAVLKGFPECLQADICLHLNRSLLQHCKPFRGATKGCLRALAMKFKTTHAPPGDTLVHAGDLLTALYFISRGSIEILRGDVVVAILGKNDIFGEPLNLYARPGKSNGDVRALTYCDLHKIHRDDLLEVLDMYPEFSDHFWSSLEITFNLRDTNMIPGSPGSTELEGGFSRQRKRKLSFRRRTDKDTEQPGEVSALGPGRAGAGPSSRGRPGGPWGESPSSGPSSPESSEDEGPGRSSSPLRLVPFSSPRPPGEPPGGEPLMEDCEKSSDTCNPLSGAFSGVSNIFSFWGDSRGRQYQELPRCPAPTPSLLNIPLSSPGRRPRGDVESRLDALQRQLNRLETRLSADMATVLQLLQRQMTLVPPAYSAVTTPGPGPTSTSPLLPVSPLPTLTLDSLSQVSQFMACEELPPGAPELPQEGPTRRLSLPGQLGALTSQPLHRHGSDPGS

| Compound | current remaining | outcome |
| --- | --- | --- |
| O=C(O)c1cc(Cl)ccc1Nc1nc2cc(Cl)ccc2o1 | 4.15% | – |
| CCC1CCCCN1C(=S)NC(=O)c1cccs1 (centres undefined) | 46.5% [measured here: rescue from 100 nM dofetilide block, at 10 µM, stronger effect = higher value] | – |
| O=C(COc1ccc2ccccc2c1Br)Nc1cccnc1 | 1% | inactive |
